Our source for the viability (% of control) values is PubChem BioAssay (NCATS).

The nature of the assay: Cell Proliferation Assay against the TMD8 Cell Line (AID 651645).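 Note: cells exposed to compound for 48 h before reading.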 To be noted: TMD8 DLBCL cell line proliferation/viability; at 46.1 µM (top of the series) unless noted. From the text: One class of targeted therapeutics showing early clinical success in killing of ABC DLBCL lines are small molecule inhibitors of the Bruton tyrosine kinase (BTK) 11.
Prior to any combination assays, using an NCATS developed oncology compound library called the Mechanism of Interrogation Plate (MIPE), two well studied ABC DLBCL lines (TMD8 and HBL1) were screened using a cell viability assay (CellTiterGlo) and a 12-point titration series for each single agent. These initial experiments offered insight into the concentration range that offered the best coverage of activity and non-activity to assure relevant data is generated. In addition to the viability signature associated with this library, we examined the apoptotic response of each agent versus the TMD8 line as judged by caspase 3/7 activation. Activity was assayed at both 8 and 16 hour time-points to gain an appreciation of which agents induced an apoptotic response in a reasonable timeframe from a therapeutic exposure perspective. MIPE was also assayed for single agent viability in a human mesenchymal stem cell (hMSC) line as a surrogate of each library member's potential therapeutic index.
A total of 500 log growing TMD8 cells are seeded per well in 5 uL of a RPMI with glutamine (or Glutamax), without phenol red plus 5% FBS and 1X Pen/Strep into 1536 -solid white high base tissue culture treated Greiner One Bio Plates (789173-F) using a multidrop combi dispenser and a small sterile cassette. Compounds and controls totaling 23nL per well (negative control DMSO and positive control 9.2 uM Bortezomib-final) are immediately added to the plates using a 1536 head pin tool from Kalypsys. The plates are then covered with stainless steel gasket lids from Kalypsys and incubated for 48 hours at 37C under 95% relative humidity with 5% CO2. After 48 hours, the plates are removed and allowed to reach room temperature before 3 uL of Cell Titer Glo reagent (Promega) is added using an Aurora Flying Reagent Dispenser Bioraptor. The plates are then spun at 1000 rpms to remove bubbles and incubated for 15 minutes at room temperature before read on a ViewLux using a luminescent filter with a 10 second exposure. The relative luciferase units are used to calculated percent activity using DMSO as 100% and Bortezomib as 0%.
Turning to `C=CCON=C(C[C@H]1O[C@@H]2O[C@]3(C)CC[C@@H]4[C@H](C)CC[C@@H]([C@H]1C)[C@@]24OO3)[C@H]1O[C@@H]2O[C@]3(C)CC[C@H]4[C@H](C)CC[C@@H]([C@@H]1C)[C@@]24OO3`, the viability (% of control) worked out at 10.2%. To `O=C(Oc1ccc([N+](=O)[O-])cc1)N1CCC(C(O)(c2ccc3c(c2)OCO3)c2ccc3c(c2)OCO3)CC1` belongs 68.8%; to `CCCCN1CCC(CNC(=O)c2c3n(c4ccccc24)CCCO3)CC1`, 119%. To `CC(C)[C@]12O[C@H]1[C@@H]1O[C@]13[C@]1(O[C@H]1C[C@H]1C4=C(CC[C@@]13C)C(=O)OC4)[C@@H]2O` belongs 3.13%; to `Cc1ccccc1-n1c(Cn2cnc3c(N)ncnc32)nc2cccc(C)c2c1=O`, 15.8%; to `COc1ccc2c(c[n+](C)c3c4cc5c(cc4ccc23)OCO5)c1OC`, 3.33%. Take `Cc1nc(-c2ccc(-c3ccc(C(=O)N4CCc5cc6c(cc54)C4(CCN(C)CC4)CO6)cc3)c(C)c2)no1`: the viability (% of control) came to 2.26%. On to `Nc1nc(-c2nn(Cc3ccccc3F)c3ncccc23)nc(N)c1N1CCOCC1`, for which the viability (% of control) was 91.5%. In the case of `CC(=O)Nc1ccc(OC[C@](C)(O)C(=O)Nc2ccc([N+](=O)[O-])c(C(F)(F)F)c2)cc1`, the viability (% of control) is 86.6%.

Consider `CC1CC(C)C(=O)C(C(O)CC2CC(=O)NC(=O)C2)C1` (stereo unspecified), for which the viability (% of control) was 1.51% [at 92.2 µM]. `Cc1c(C(=O)Nc2cccc(C(F)(F)F)c2)cc(-c2ccccc2)n1CCCN1CCOCC1`: the viability (% of control) is 3.39%.
